Measured values from PubChem BioAssay (NCI).
About 79,000 compounds went through this panel and 15% of them were active in at least one assay; those are over-represented in the sample as a whole. A number with no mark means an inactive call. Active and inactive are the calls of the source. Rule as the data show it: active = growth inhibition above about 70%; inactive = the rest.

Test: NCI Yeast Anticancer Drug Screen. Data for the mlh1 strain (AID 171);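 also: 0% = growth of vehicle-treated control cultures of the same strain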
Details: S. cerevisiae mlh1 strain growth inhibition, stronger effect = higher value
Method: Growth inhibition of yeast strains with defined genetic alterations is measured as a screen for potential anti-cancer activity. Selected strains with alterations in DNA damage repair or cell cycle control were exposed to compounds and growth inhibition was measured relative to vehicle treated controls. The strain used in this assay is mlh1

Structure (SMILES)	growth inhibition (at 1.2 µM)	growth inhibition (at 3.7 µM)	growth inhibition (at 11.0 µM)	growth inhibition (at 33.0 µM)	growth inhibition (at 100.0 µM)
CC(CC/C(=N/O)c1ccccc1)(CC/C(=N\O)c1ccccc1)[N+](=O)[O-] (stereo not given)	-4%	-3%	-7%	-6%	32%
O=C(O)c1ccccc1C(=O)OC1CCc2ccccc2C1 (stereo not given)	-5%	-9%	-6%	14%	42%
O=C(C#Cc1ccccc1)Nc1ccccc1	-15%	-12%	-9%	72% (active)	98% (active)
CC(=O)/C=C/c1cc([N+](=O)[O-])ccc1O	-6%	3%	33%	98% (active)	99% (active)
CC(C)(CN1CCCCC1)C(=O)/C=C/c1c(Cl)cccc1Cl	1%	14%	38%	90% (active)	97% (active)
CCO/C=C1\SC(=S)N(c2ccc(OCC)cc2)C1=O	-8%	-12%	-18%	-14%	-10%
COc1ccc2c(c1)CCCC(Br)C2=O (stereo not given)	26%	23%	36%	78% (active)	98% (active)
COc1ccc(-c2cc(-c3cc(C)cc(Cl)c3O)nc3[nH]c(=S)[nH]c(=S)c23)cc1	-1%	-2%	0%	10%	87% (active)
